Source: PubChem BioAssay AID1224817 (Yan Lab, Georgia Cancer Center, Augusta University, 2016)
Out of some 2,000 compounds screened, about 25 (1%) were called active. This excerpt belongs to a sample that is enriched for actives. A number with no mark means an inactive call.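 The calls were made as follows: active = log2 luciferase ratio at or below -0.5849, meaning signal at two thirds of solvent-only control or lower; inactive = the rest.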

Test: eIF4E expression suppression, luciferase knock-in reporter – cell-based, HT1080, primary screen (AID 1224817);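 also: luciferase reports endogenous eIF4E expression since it is co-expressed from the native EIF4E locus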
Conditions: HT1080 EIF4E-luc2 knock-in reporter, 16 h, at 2.5 µM, stronger effect = lower value

Compared with Cc1ncc(COP(=O)(O)O)c(C)c1O, Cc1cc(N=Cc2c(CO)cnc(C)c2O)c(N=Cc2c(CO)cnc(C)c2O)cc1C.[Zn] is higher in log2 luciferase activity ratio: 0.148 for the first, 0.374 for the second.

O=C(O)c1ccc(C(=O)O)c(C(=O)O)c1.[NH-]C1CCCCC1[NH-].[Pt+2] and NC(N)=N/N=C/c1ccc(O)c(C(=O)O)c1 are within 0.2 log units of each other in log2 luciferase activity ratio: 0.127 for the first, 0.267 for the second.

Cn1c(=S)c2[nH]c(SCCCc3ccccc3)nc2n(C)c1=O and CN(C)CCCN=c1c2ccccc2n(C)c2[nH]c(=O)n(C)c(=O)c12 are within 0.2 log units of each other in log2 luciferase activity ratio: 0.0675 for the first, -0.0932 for the second.

CN1CCN(c2nc3c(c(=O)n(C)c(=O)n3C)n2C)CC1 and Cc1nc(CN2CCCCC2)c(O)c(=O)[nH]1 are within 0.2 log units of each other in log2 luciferase activity ratio: -0.0962 for the first, -0.0244 for the second.

Cc1[nH]n(-c2ccc(S(=O)(=O)O)cc2)c(=O)c1N=Nc1ccccc1 and Nc1ccc(N=Nc2ccc(-c3ccc(O)cc3)cc2)c2ccc(S(=O)(=O)O)cc12 are within 0.2 log units of each other in log2 luciferase activity ratio: 0.391 for the first, 0.247 for the second.

Compared with NNC(=O)C(O)C(O)C(=O)NN (stereo not given), O=C(O)C(O)C(O)C(O)C(=O)CO (stereo not given) is lower in log2 luciferase activity ratio: 0.225 for the first, -0.272 for the second.

Going from Nc1nc2c(c(=O)[nH]1)NC(CCNc1ccc(C(=O)O)cc1)CN2 (stereo not given) to NCc1ccc(C(=O)O)cc1, the log2 luciferase activity ratio rises from -0.0715 to 0.304.

O=C1COC(c2ccccc2O)=NN1CCCN1CCCC1 and CC(=O)Nc1cc(CN2CCCCC2)c(O)c2ncccc12 are within 0.2 log units of each other in log2 luciferase activity ratio: 0.0493 for the first, -0.0787 for the second.

CNC1C(OC2C(OC3C(O)C(O)C(N=C(N)N)C(O)C3N=C(N)N)OC(C)C2(O)/C=N/NC(N)=S)OC(CO)C(O)C1O (stereo not given) and CC(C)=CCNc1ncnc2c1c(C#N)cn2C1OC(CO)C(O)C1O (stereo not given) are within 0.2 log units of each other in log2 luciferase activity ratio: -0.0125 for the first, -0.135 for the second.

Compared with COc1cccc2[nH]c(-c3ccccn3)nc12, CN(C)CCN(c1ccccn1)c1ccccn1 is lower in log2 luciferase activity ratio: 1.75 for the first, -0.0299 for the second.

Going from C/C=C/c1cc2c(c(=O)o1)C(=O)[C@@H](O)[C@H](C)O2 to C=C1C(=O)OC2CC(C)C3(O)CCC(=O)C3(C)CC12 (stereo not given), the log2 luciferase activity ratio falls from 0.166 to -0.237.

Compared with Sc1ccc2ccccc2c1CNCc1ccccc1, O=C(O)Cc1c(O)ccc2ccccc12 is lower in log2 luciferase activity ratio: 0.379 for the first, -0.364 for the second.

First: O=C(O)C1CC[N-]CC1.O=C(O)C1CC[N-]CC1.[NH2-].[NH2-].[Pt+4]
Second: O=C(O)C1C(C(=O)O)C(C(=O)O)C1C(=O)O (stereo not given)
The log2 luciferase activity ratio of the first is higher: 0.578 for the first, -0.115 for the second.

First: CCC(C(=O)C(C)C(O)C(C)CCc1ccc(C)c(O)c1C(=O)O)C1OC(CC)(C2CCC(O)(CC)C(C)O2)CC1C (stereo not given)
Second: CC1=C2[C@H]3OC(=O)[C@@H](C)[C@@H]3CC[C@@]2(C)C=C/C1=N\O
The log2 luciferase activity ratio of the first is lower: -0.243 for the first, -0.026 for the second.

Going from Cc1ccc2nc(-c3ccc(NC(=O)c4ccc(N)cc4)c(S(=O)(=O)O)c3)sc2c1 to O=C(O)c1ccc(NS(=O)(=O)Cc2ccccc2)cc1, the log2 luciferase activity ratio falls from 0.394 to 0.0192.

Compared with O=C(O)CNC(=O)C1NC(C(F)(F)F)(C(F)(F)F)OC1(C(F)(F)F)C(F)(F)F (stereo not given), O=C(O)CSCC(=O)c1ccccc1 is lower in log2 luciferase activity ratio: 0.305 for the first, -0.355 for the second.

Nc1ccc(S(=O)(=O)NCCS(=O)(=O)O)cc1 and Cc1ccc(S(=O)(=O)OCC(=O)O)cc1 are within 0.2 log units of each other in log2 luciferase activity ratio: -0.13 for the first, 0.01 for the second.

Compared with O=C(O)c1cc(=O)[nH]c(=S)[nH]1, O=C(O)C(C1NCCS1)N1C(=O)c2ccccc2C1=O (stereo not given) is lower in log2 luciferase activity ratio: 0.238 for the first, -0.326 for the second.

NNC(=O)CS(=O)(=O)Nc1ncccn1 and O=C(O)CC(C(=O)O)c1ccccc1[N+](=O)[O-] (stereo not given) are within 0.2 log units of each other in log2 luciferase activity ratio: -0.266 for the first, -0.346 for the second.

First: O=C(N/N=C/c1ccc2c(c1)CCC2)c1ccccc1O
Second: C[n+]1cccc(/C=C/c2ccc3cccc(O)c3n2)c1
The log2 luciferase activity ratio of the first is lower: 0.157 for the first, 0.721 for the second.

CS(=O)(=O)Nc1ccc(Nc2c3ccccc3nc3ccccc23)cc1 and O=P(O)(CCP(=O)(O)c1ccccc1)c1ccccc1 are within 0.2 log units of each other in log2 luciferase activity ratio: 0.308 for the first, 0.225 for the second.

First: OCC1OC(n2cnc3c(/C=C(/O)c4ccccc4)ncnc32)C(O)C1O (stereo not given)
Second: OCCNc1ncnc2c1ncn2C1OC(CO)C(O)C1O (stereo not given)
The log2 luciferase activity ratio of the first is higher: 1.58 for the first, -0.0424 for the second.

Compared with O=c1ccc2nc3ccc(O)cc3oc-2c1, NCCN1C(=O)c2ccccc2C1(O)c1ccc(Cl)cc1 (stereo not given) is higher in log2 luciferase activity ratio: -0.212 for the first, 0.275 for the second.

Going from NC(CCCCO)C(=O)O (stereo not given) to CC1CN(CCO)CCN1c1ccccc1 (stereo not given), the log2 luciferase activity ratio rises from 0.0343 to 0.393.

Compared with COc1ccc2c3c(ccc2c1)NC(C(=O)O)CC3 (stereo not given), Clc1ccc2c(NCCNC3CCCCC3)ccnc2c1 is lower in log2 luciferase activity ratio: 1.85 for the first, -0.0725 for the second.

Compared with O=C(O)CC(Sc1ccccc1)c1ccccc1 (stereo not given), O=S(=O)(O)C(c1ccccc1)C(O)c1ccccc1 (stereo not given) is lower in log2 luciferase activity ratio: 0.113 for the first, -0.161 for the second.

N#CC[N+]1(Cc2ccccn2)CCCC1 and CN(C)Cc1ccc(O)c(CN(C)C)n1 are within 0.2 log units of each other in log2 luciferase activity ratio: -0.0477 for the first, -0.0218 for the second.

CC12CCC3c4ccc(O)cc4CCC3C1C/C(=N\O)C2O (stereo not given) and CC1=CC(C2/C(=N/O)C=C(C)CC2(C)C)C(O)C(C)(C)C1 (stereo not given) are within 0.2 log units of each other in log2 luciferase activity ratio: -0.14 for the first, -0.118 for the second.

Cc1nn(-c2ccc(S(=O)(=O)[O-])cc2)c([O-])c1N=[N+](C)c1ccc(-c2ccc(N=Nc3ccc4c(S(=O)(=O)[O-])cc(S(=O)(=O)[O-])c(N)c4c3[O-])c([O-])c2)cc1[O-].[Cu+2].[Cu+2].[Na+] and Nc1ccccc1N=Nc1c(S(=O)(=O)O)cc2cc(S(=O)(=O)O)cc(O)c2c1O are within 0.2 log units of each other in log2 luciferase activity ratio: 0.162 for the first, -0.0279 for the second.

Fc1cccc(Cl)c1/C=N\N=C1c2ccccc2-c2ccccc21 and c1ccc2cc(-c3cc(-c4cc(-c5ccc6ccccc6c5)on4)no3)ccc2c1 are within 0.2 log units of each other in log2 luciferase activity ratio: -0.123 for the first, 0.0163 for the second.

Work on N=C(N)c1ccc(/C=C/c2ccc(C(=N)N)cc2)cc1 yielded a log2 luciferase activity ratio of -0.247.

For CCOc1ccc2c(ccc(/C=C\c3cc(C)c4cccnc4c3O)[n+]2C)c1, the log2 luciferase activity ratio was -0.823 (active).
For Oc1cccnc1CN1CCCCC1, the log2 luciferase activity ratio was -0.635 (active).
With CN(CCO)Cc1ncccc1O the log2 luciferase activity ratio was -0.625 (active).
With O=C(O)CNc1ccc(C(=O)O)cc1 the log2 luciferase activity ratio was -0.647 (active).
